Source: PubChem (National Center for Advancing Translational Sciences (NCATS))
TGFb inhibitor: qHTS for Inhibitors of TGF-b; Potency, µM (highest dose often 46.1 µM), without a hit: at the highest dose activity, negative = inhibition, most hits filed as inhibitors; HepG2 CAGA-GFP TGF-b/SMAD3 reporter, GFP fluorescence, 18 h; TGF-beta stimulated, 500 pg/mL final; AID 588855, 2011; 1.2% of 410,000 active; further: on the % scale 0 is the no-effect control and ±100 the full control effect; nearly all actives have a fitted effect of over 65% in size
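First, reporter cells (HEPG2 CAGA-GFP) rested 2 h at 37 degrees C. Next, compounds were pinned in and TGF-beta added to 500 pg/mL final. After 18 h, GFP was imaged per cell and summed per well.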
HepG2 tox: qHTS for Inhibitors of TGF-b: Cytotox Counterscreen; 0.76% of 410,000 active; Potency, µM (titrated, usually from 46.1 µM), for inactives: top-dose activity change, negative = cytotoxicity, hits mostly cytotoxic; HepG2 CAGA-GFP viability, ATP luminescence, 18 h
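HepG2 CAGA-GFP cells (1000/well, DMEM with 1% FBS) received compound, then TGF-beta at 500 pg/mL final, and were incubated 18 hours at 37 degrees C. Viability was read by CellTiter-Glo luminescence. Media-only wells were set as complete cell-killing and DMSO as no toxicity.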
HttQ103 aggreg: qHTS Multiplex Assay to Identify Dual Action Probes in a Cell Model of Huntington: Aggregate Formation (GFP). Potency, µM (series often up to 46.1 µM), for the others: top-dose activity change, negative = inhibition, hits mostly inhibitors. 1.1% of 220,000 active. PC12 HttQ103-GFP aggregates, Acumen cytometry, 40 h; further: on the % scale 0 is the no-effect control and ±100 the full control effect; nearly all actives have a fitted effect of over 60% in size
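Quantitative HTS on tebufenozide-induced (100 nM) PC12 cells stably expressing polyQ103 Huntingtin exon 1–GFP. Reduction of bright GFP aggregates, detected by laser scanning cytometry after lysis, identified actives across the titration.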
ATXN2 expr inh: Primary qHTS for Inhibitors of ATXN expression; HEK-293 ATXN2-luciferase reporter, luminescence, 24 h; Potency, µM (titrated, usually from 57 µM), without a hit: at the highest dose activity change, negative = inhibition, usual class: inhibitors; 0.72% of 360,000 active; AID 1745845, 2022; further: on the % scale 0 is the no-effect control and ±100 the full control effect; nearly all actives have a fitted effect of over 55% in size
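qHTS (up to 57 uM final) was run with 24 h compound exposure of reporter cells at 37 °C. Each well was multiplexed: SteadyGlo luminescence measured ATXN2-luciferase expression after a fluorogenic Gly-Phe-AFC viability readout (25 uM final).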
ATXN viability: Viability Counterscreen for Primary qHTS for Inhibitors of ATXN expression | S2 cells (HEK-293 line with an ATXN2-luciferase reporter) viability, CellTiter-Fluor protease fluorescence, 24 h | 0.49% of 400,000 active | Potency, µM (titrated, usually from 56.7 µM), most hits filed as cytotoxic | AID 651635, 2014; further: nearly all actives have a fitted effect of over 40% in size
HTT ATP protect: qHTS Multiplex Assay to Identify Dual Action Probes in a Cell Model of Huntington: Cytoprotection (ATP); PC12 HTT-Q103 induced, cytoprotection, ATP luminescence, 40 h; Potency, µM (series often up to 56.4 µM), for inactives: cytoprotection (ATP increase), usual class: activators; 0.14% of 230,000 active; AID 1471, 2008; further: % of control where 0% means no effect; nearly all actives have a fitted effect of over 45% in size
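Rat PC12, Q103 Htt exon1-GFP fusion, ecdysone promoter; tebufenozide inducer 100 nM final; compound titration; qHTS, 1500 cells/well; ATPlite luminescent read.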
Numbers without * were called inactive; i = inactive; ? = inconclusive; · = no result given; [ ] = another dose, or the depositor's remark. An excerpt weighted towards active compounds, which were near 2.8% of everything screened. The call rests on the fitted dose curve; in most records, active means well fitted curve in the direction sought with a large enough effect; inconclusive means small, poorly fitted or top-dose-only effect, or another doubt; inactive means no such curve, though single readings can be large; an effect the other way counts as inactive or inconclusive. Potency means the concentration at half of the fitted maximal effect.

SMILES | TGFb inhibitor | HepG2 tox | HttQ103 aggreg | ATXN2 expr inh | ATXN viability | HTT ATP protect
N#Cc1c(Cl)nsc1NC(=O)c1ccccc1 | 3.5µM* | -41% | 4µM* | 0% | i | -108%
COc1ccc(-n2c(CCNC(=O)c3ccccc3C(F)(F)F)nnc2SC)cc1 | · | · | · | · | i | ·
CC(C)c1cccc(NC(=O)COC(=O)c2ccccc2OCc2cccc(Br)c2)c1 | -22% | -25% | · | · | · | ·
CCN(CC)C(=O)N1CCN(/[N+]([O-])=N/Oc2ccc([N+](=O)[O-])cc2[N+](=O)[O-])CC1 | ? | -34% | · | · | · | ·
CN(C)C(=O)COc1ccccc1C(=O)OCC(=O)Nc1ccc(Oc2ccc(Br)cc2)cc1 | -9% | -7% | · | · | · | ·
Nc1nc2c(s1)CCc1c-2cnn1-c1ccccc1 | 18µM* | -121% | -13% | · | ? | -64%
Cc1ccc(-n2c(-c3ccccc3)nsc2=NC#N)cc1 | 0% | 1% | · | · | · | ·
Cc1ccsc1C(=O)N/N=C/c1ccc2c(c1)OCO2 | -18% | 5.6µM* | 13% | 43% | i | 2%[10 µM]
CCOC(=O)C1CCCN(C(=O)c2cnn(-c3nccc(-c4cc(C)sc4C)n3)c2C)C1 (stereo unspecified) | · | · | · | · | i | ·
COC(=O)C/C=C\[C@@H](C)[C@@H](/C=N\O[C@@H](C)CN1CCCc2nc(C)c(C)cc21)OC | · | · | · | · | · | -13%[10 µM]
Cc1cc(Br)ccc1NC(=O)COC(=O)c1ccccc1OCC(=O)N(C)C | -8% | 1% | · | · | · | ·
Cc1ccc(-c2nc(-c3ccccn3)no2)cc1Cl | -2% | 11µM* | -5% | 10µM* | i | -96%
CCc1cccc(C)c1NC(=S)NCCc1c(C)[nH]c2ccc(C)cc12 | 13µM* | 11µM* | ? | ? | i | ·
C=C1C=C(C(F)F)n2ncc(C(=O)NCc3ccccc3)c2N1 | 20% | -4% | · | · | · | ·
Nc1c(C(=O)NCc2ccccc2)c2nc3ccccc3nc2n1CCCN1CCOCC1 | ? | 18µM* | -27% | · | · | ·
CCN(CC)CCN1CCN(c2cncc(-c3ccc4ccccc4c3)n2)CC1 | ? | 13µM* | · | -23% | ? | ·
COc1ccc(C2=NN(C(=O)COc3ncnc4ccccc34)C(c3ccco3)C2)cc1 (stereo unspecified) | -13% | -7% | ? | 7% | i | -40%
COc1cc(-c2nc(-c3ccc(NC(=O)c4ccc(Br)o4)cc3)no2)cc(OC)c1OC | -12% | -65% | -19% | -38% | ? | -17%
NC(CCc1ccccc1)c1csc(NC(=O)Nc2cccc(Cl)c2)n1 (stereo unspecified) | ? | 16µM* | · | 20µM* | 28µM* | ·
COc1cc(/C(C)=N/NC(=S)NC(C)C)cc(OC)c1OC | 10µM* | -37% | 8% | 4% | i | 3%[10 µM]
COc1ccc(C(=O)/C=C2/C(=O)Nc3ccccc32)cc1OC | -2% | -15% | · | · | ? | ·
COc1ccc(OC)c(NC(=O)CSc2c3c(nc4cc(Cl)ccc24)CCCC3)c1 | 10µM* | -46% | · | · | · | ·
COc1ccc(C(=O)/C=C/C(=O)N(Cc2ccccc2OC)C(C(=O)NC2CCCCC2)c2ccncc2)c(O)c1 (stereo unspecified) | ? | 9% | 16% | 24µM* | · | 24%[10 µM]
Cn1c(=O)c2cc(S(=O)(=O)Nc3cc(C(=O)O)cc(C(=O)O)c3)ccc2n(C)c1=O | -7% | -7% | 0% | · | i | -7%
CC(C)=CCCC1(C)C=Cc2c(c(C)cc3c2[nH]c2cc(O)ccc23)O1 (stereo unspecified) | 11µM* | 11µM* | 2%[9.22 µM] | ? | 28µM* | -13%[10 µM]
CS(=O)(=O)N1CCN(c2ccccc2NC(=O)c2ccc([N+](=O)[O-])o2)CC1 | ? | -26% | ? | -37% | ? | -29%
CC(C)=CCC1=C(OCC(=O)O)C(=O)c2ccccc2C1=O | 14µM* | 11µM* | -16%[9.22 µM] | · | ? | -28%[10 µM]
